Source: PubChem BioAssay
NPC1 promoter act = qHTS Assay for NPC1 Promoter Activators; Huh7 NPC1 promoter luciferase reporter, 24 h; Potency, µM (highest dose often 9.22 µM), for inactives: at the highest dose activation, actives largely listed as activators; hit rate 2.4% among 320,000; note: % of control where 0% means no effect; nearly all actives have a fitted effect of over 60% in size
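Readout is luciferase luminescence, reflecting NPC1 promoter activation in stably transfected Huh7 cells after 24 h compound exposure at 37 °C in reduced-serum medium with 10% FBS.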
ELG1 genotoxic = qHTS screen for small molecules that induce genotoxicity in human embryonic kidney (HEK293T) cells expressing luciferase-tagged ELG1; HEK293T ELG1-luciferase reporter, luminescence, 16 h; AID 504466, 2011; Potency, µM (doses to about 46 µM), for the others: at the highest dose activity change, positive = activation, actives largely listed as activators; hit rate 1.3% among 330,000; note: % of control where 0% means no effect; nearly all actives have a fitted effect of over 60% in size
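HEK293T cells expressing luciferase-tagged ELG1 were treated with compound or DMSO for 16 hr at 37°C. Luciferase activity was then read after 30 min with ONE-Glo at room temperature; rising signal flags genetic stress.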
ELG1 repair inh = qHTS screen for small molecules that inhibit ELG1-dependent DNA repair in human embryonic kidney (HEK293T) cells expressing luciferase-tagged ELG1; HEK293T ELG1-luciferase reporter, luminescence, 16 h; DNA damage induced by 5-fluorouridine; Potency, µM (titrated, usually from 46.1 µM), inactives show top-dose activity change, negative = inhibition, hits mostly inhibitors; hit rate 2.3% among 330,000; AID 504467, 2011; note: % is set by controls: 0 for no effect and ±100 for the full control effect; nearly all actives have a fitted effect of over 55% in size
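Quantitative HTS, concentration-response format. 2,000 cells/well co-treated with 5-fluorouridine and compound, 16 hr in 5% CO2 at 37 °C; ONE-Glo luminescence read after 30 min.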
FLuc counter = qHTS profiling assay for firefly luciferase inhibitor/activator using purifed enzyme and Km concentrations of substrates (counterscreen for miR-21 project) | Luciferin 4-monooxygenase (Photinus pyralis), P08659 | purified FLuc, Km substrates, luminescence inhibition | Potency, µM (doses to about 57.5 µM), inactives show at the highest dose activity change, negative = inhibition, hits mostly inhibitors | hit rate 6.9% among 360,000;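 note: plate controls were vehicle for no effect and reference inhibitor for full effect; nearly all actives have a fitted effect of over 55% in size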
Target sequence (P08659 whole entry, looked up): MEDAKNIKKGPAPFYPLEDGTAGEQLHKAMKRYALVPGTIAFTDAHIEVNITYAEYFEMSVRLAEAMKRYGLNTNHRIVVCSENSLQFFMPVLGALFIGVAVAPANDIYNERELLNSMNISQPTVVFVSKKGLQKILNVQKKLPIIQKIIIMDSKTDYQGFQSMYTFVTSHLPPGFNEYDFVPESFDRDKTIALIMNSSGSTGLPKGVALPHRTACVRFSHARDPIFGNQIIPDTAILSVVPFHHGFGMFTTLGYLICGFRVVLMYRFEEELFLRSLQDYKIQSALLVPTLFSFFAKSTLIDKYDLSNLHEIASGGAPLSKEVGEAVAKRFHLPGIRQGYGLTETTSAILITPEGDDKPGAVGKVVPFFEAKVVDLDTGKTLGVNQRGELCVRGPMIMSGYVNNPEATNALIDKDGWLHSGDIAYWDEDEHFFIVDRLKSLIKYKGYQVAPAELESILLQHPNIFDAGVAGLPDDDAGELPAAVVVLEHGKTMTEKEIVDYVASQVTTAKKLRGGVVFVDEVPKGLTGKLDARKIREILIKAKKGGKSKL
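Purified P. pyralis luciferase (10nM final) with 10uM D-luciferin and 10uM ATP (Km levels) in 50mM Tris acetate pH 7.5, 10mM Mg acetate, 0.01% Tween-20, 0.05% BSA; qHTS 6-point titration, ~60 µM downward; luminescence read.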
Rab9 prom act = qHTS Assay for Rab9 Promoter Activators; Potency, µM (series often up to 9.22 µM), for the others: at the highest dose activation, negative = inhibition, usual class: activators; Huh7 Rab9 promoter-luciferase reporter, luminescence, 24 h; hit rate 2.8% among 320,000; note: % of control where 0% means no effect; nearly all actives have a fitted effect of over 60% in size
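Huh7 cells stably carrying Rab9 promoter–luciferase reporter, plated 1500 cells/well, compound added after 2 h and incubated 24 h at 37 °C; luciferase luminescence then read after 10 min with detection reagent.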
SMN2 splice enh = qHTS Assay for Enhancers of SMN2 Splice Variant Expression | Potency, µM (top dose mostly 46.1 µM), inactives show at the top dose activity change, positive = activation, actives largely listed as activators | HEK293 SMN2-luciferase splicing reporter, luminescence, 30-36 h | AID 1458, 2008 | hit rate 2.8% among 210,000; note: % of control where 0% means no effect; nearly all actives have a fitted effect of over 55% in size
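HEK293 cells carry an SMN2 minigene-luciferase reporter in which exon 7 inclusion puts luciferase in frame. Cells were seeded at 2000 cells/well, attached for 10-12 hours, then exposed to compounds for 30-36 hours at 37C before ONE-Glo luminescence.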
An asterisk follows results filed as active; ? = inconclusive; nt = no result given; [ ] = remark or other dose. Compounds with a hit are over-represented: about 9.3% of the library has one in this group of screens. Calls come from the whole dose curve; as a rule, active = well fitted curve in the direction sought with a large enough effect; inconclusive = small, poorly fitted or top-dose-only effect, or another doubt; inactive = no such curve, though single readings can be large; an effect the other way counts as inactive or inconclusive. Potency is the fitted concentration of half-maximal effect.

SMILES	NPC1 promoter act	ELG1 genotoxic	ELG1 repair inh	FLuc counter	Rab9 prom act	SMN2 splice enh
COc1ccc(CNc2nc(C)c([N+](=O)[O-])c(C)c2C#N)cc1	0%	3%	-13%	2%	-2%	9%
COc1ccc(/C=N/NC(=O)c2cc3cc(OC)c(OC)cc3[nH]2)cc1	-2%	1%	-28%	?	0%	nt
Cc1cc(C(=O)CSc2nnc(Cc3ccccc3)o2)c(C)n1Cc1ccc2c(c1)OCO2	-6%	-6%	-8%	-22%	-6%	-49%
N#C/C(=C/c1cn(CC(=O)O)c2ccccc12)C(=O)Nc1ccccc1	-3%	2%	-8%	15µM*	-8%	nt
CCCCCCOC(=O)Sc1nc2ccccc2o1	-1%	1%	0%	24µM*	0%	4%
CCOC(=O)c1c(NC(=O)CN2C(=O)NC(C)(c3ccc(Cl)cc3)C2=O)sc(C(=O)NC)c1C (stereo not given)	1%	-4%	18µM*	-1%	2%	6%
Cc1cc(C(=O)Nc2cccc3ccccc23)c(C)o1	-6%	3%	?	-16%	-4%	nt
Cc1cc(C)c2c(N)c(C(=O)Nc3ncc(C)s3)sc2n1	-10%	?	?	0.095µM*	?	-56%
Cc1ccc(-n2ncc3ccccc3c2=O)cc1Cl	2.5µM*	?	?	5.4µM*	2.8µM*	14µM*
Cc1[nH]n(C(N)=S)c(=O)c1N=Nc1ccc(S(=O)(=O)N2CCCCCC2)cc1	7%	4%	0%	5.4µM*	3%	-20%
Cc1c(C(=O)Nc2nnc(C3CC3)s2)oc2ccccc12	3.5µM*	?	?	4.8µM*	2.2µM*	nt
CN1CCc2c(sc3c2C(=O)NC(c2ccc(OC(=O)c4ccc(C(C)(C)C)cc4)cc2)N3)C1 (stereo not given)	nt	nt	nt	11µM*	nt	-1%
Cc1sc(N)nc1-c1ccc(Oc2ccccc2)cc1	18%	?	?	24µM*	29%	nt
O=C(Nc1ccccc1)c1ccc2ccccc2n1	20%	?	?	4.8µM*	?	?
CC(C)NC(=O)c1cc(-c2ccco2)on1	?	?	?	?	?	7%
COc1cc(-c2nc(CN3CCN(CC(C)C)C(=O)[C@@H]3C)c(C)o2)ccc1F	-7%	-7%	?	-2%	-3%	-11%
O=C(O)/C=C/C(=O)Nc1ccc(Cl)c(C(=O)O)c1	10%	3%	?	-8%	-1%	nt
Cc1cc(-c2ccccc2)c2c3c(c(-c4ccccc4)n2n1)c(=O)n(C)c(=O)n3C	-2%	1%	?	0%	1%	-4%
Oc1[nH]c2ccccc2c1C1=NCCCC1	7%	4%	12%	-18%	1%	6%
COc1cccc(C(=O)Nc2ccc(-c3nnc(-c4ccco4)o3)cc2)c1	-4%	16%	-10%	0%	28%	-25%
COc1ccc2c(C)cc(SCC(=O)Nc3nsc(-c4ccc(C)cc4)n3)nc2c1	3%	-1%	-12%	-4%	1%	?
COc1ccccc1C1CC(=O)Nc2cc(C)c(C)cc21 (stereo not given)	-23%	-3%	?	-1%	-14%	nt
COc1ccc(NC(=O)c2cc3ccccc3o2)cc1OC	7%	?	?	15µM*	?	nt
CC(C)n1c(/C=C/c2ccccc2)nc2ccccc21	?	?	?	2.4µM*	?	11µM*
Cc1ccc2nc(-c3ccccn3)oc2c1	1.6µM*	?	?	1.9µM*	0.63µM*	7.1µM*
SMILES	NPC1 promoter act	ELG1 genotoxic	ELG1 repair inh	FLuc counter	Rab9 prom act	SMN2 splice enh
O=C(CCCC(=O)c1ccccc1)NCCc1ccccc1	-3%	1%	9%	-13%	-3%	nt
O=C(Cn1ccc([N+](=O)[O-])n1)N1CCCc2ccccc21	2%	?	?	17µM*	-2%	10%
CC(=O)Nc1ccc(CNC(=O)C[N+]2(C)CCOCC2)cc1	-2%	0%	5%	0%	-2%	nt
CC(C)CN(CCCNC(=O)c1cc(-c2cccs2)nc2ccccc12)CC(C)C	nt	nt	nt	-6%	nt	2%
COc1ccc(CN=C(Nc2ccccc2)SC2CC(=O)NC2=O)cc1 (stereo not given)	?	?	?	6.7µM*	?	nt
CCn1cnc2c1c(=O)n(CC(=O)NN)c(=O)n2Cc1ccccc1	-4%	-1%	-13%	-1%	-7%	nt
COc1ccc(-c2cc(-c3nnc(COC(=O)C4CC4)o3)c3ccccc3n2)cc1OC	-2%	-3%	7.3µM*	?	-3%	15%
CC(NC(=O)c1cc(COc2c(F)cccc2F)on1)c1cnn(-c2ccccc2)c1 (stereo not given)	23%	18%	?	17µM*	?	nt
COc1ccc(-c2nc3sc(CCNC(=O)C(=O)Nc4cc(F)ccc4F)c(C)n3n2)cc1	nt	nt	nt	-4%	nt	nt
CCOc1ccc2nc(NC(=O)C3CSC4(C)CCC(=O)N34)sc2c1 (stereo not given)	1%	1%	3%	21µM*	20%	nt
CCOC(=O)C1C(=O)NC(c2ccccc2)=NC1c1ccc(Br)cc1 (stereo not given)	-4%	0%	17%	-1%	-4%	3%
Cc1cc(C(=O)CSc2nnc(-c3ccc(OC(F)F)cc3)o2)c(C)n1Cc1cccs1	-4%	0%	3%	0%	-3%	12%
Cc1ccc(NC(=O)CSCC(=O)O)cc1	-5%	1%	?	2%	14%	nt
Cc1ccc(C(=O)N/N=C\c2ccc(-c3ccc(Cl)c(Cl)c3)o2)cn1	-2%	-8%	-16%	-4%	-6%	nt
